In PubChem BioAssay AID1159580 (chemical genetic matrix, 2015):
Hit rate of the full screen: of about 5,500 compounds, about 2,000 (36%) were called active. About 18% were inconclusive and are not listed. No stated cut-off is given here; in the data, active means normalized growth mostly below about 0.91 (no sharp cut-off); inconclusive means no clear call, values can overlap the other calls; inactive means mostly above about 0.92. Some of the results follow.

Test: chemical genetic growth profiling, strain panel (AID 1159580);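 further: tested at 20 µM; growth read once vehicle control cultures reached saturation at 30 °C; 1 = growth at the plate median or of vehicle wells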
Details: S. cerevisiae deletion strains, growth OD

Measured: normalized growth

N[C@H](CCC(=O)NCS(=O)(=O)O)C(=O)O
inactive: locus YAL013W, strain DEP1, stronger effect = lower value 1.01 | locus YAL040C, strain CLN3, stronger effect = lower value 0.996 | locus YCL061C, strain MRC1 (second series), stronger effect = lower value 1.01 | locus YDR150W, strain NUM1, stronger effect = lower value 1 | locus YDR363W, strain ESC2, stronger effect = lower value 1.02 | locus YER002W, strain NOP16, stronger effect = lower value 1.02 | locus YGR078C, strain PAC10, stronger effect = lower value 0.997 | locus YGR229C, strain SMI1, stronger effect = lower value 1.03 | locus YMR263W, strain SAP30, stronger effect = lower value 1.01 | locus YMR307W, strain GAS1, stronger effect = lower value 1 | locus YNL128W, strain TEP1, stronger effect = lower value 1 | locus YNL175C, strain NOP13, stronger effect = lower value 0.998 | locus YNL197C, strain WHI3, stronger effect = lower value 0.997 | locus YNL224C, strain SQS1, stronger effect = lower value 0.986 | locus YNL322C, strain KRE1, stronger effect = lower value 1.01 | locus YOR083W, strain WHI5 (second series), stronger effect = lower value 0.981 | locus YPL055C, strain LGE1, stronger effect = lower value 1.02 | locus YPL241C, strain CIN2, stronger effect = lower value 1
